Assay [1] in a line: P-glycoprotein substrates identified in KB-3-1 adenocarcinoma cell line, qHTS therapeutic library screen (AID 1346986). Also: nearly all actives have a fitted effect of over 60% in size. The gist of the method: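 Counter-screen: cherry-picked hits retested in the KB pair and in HEK-293 pcDNA/MDR-19 cells ± tariquidar. Primary screen used 72 h CellTiter-Glo viability in KB-3-1 and KB-8-5-11.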
A short description of assay [2]: qHTS profiling of the MIPE4 collection as inhibitors of Plasmodium falciparum (3D7) proliferation (AID 743344; call rule not given here;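 also: scaled between DMSO vehicle wells and 0.29 µM artemisinin as full inhibition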). The note with it: P. falciparum 3D7 in erythrocytes, SYBR Green DNA fluorescence, 72 h; at 28.5 µM (top of the series) unless noted. The gist of the method:
(§1)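 Erythrocytes infected with P. falciparum (0.3% parasitemia, 2.5% hematocrit) incubated with compounds 72 h at 37 C, 5% CO2. Lysis with saponin/Triton buffer containing SYBR Green I, overnight at room temperature in the dark; DNA fluorescence (485/535 nm) normalised to 0.29 uM artemisinin and DMSO.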

The nature of assay [3]: qHTS profiling of the MIPE4 collection as inhibitors of Plasmodium falciparum (DD2) proliferation (AID 743345; call rule not given here). The settings on record: P. falciparum Dd2 in erythrocytes, SYBR Green DNA, 72 h; at 28.5 µM (top of the series) unless noted. An outline of the steps:
as §1
Background: Quantitative high-throughput screening tests each substance at several concentrations.

The nature of assay [4]: qHTS profiling of the MIPE4 collection as inhibitors of Plasmodium falciparum (DD2) proliferation (Rep 2) (AID 743346; call rule not given here). The note with it: P. falciparum Dd2 in erythrocytes, SYBR Green DNA, 72 h; at 28.5 µM (top of the series) unless noted. An outline of the steps:
as §1

The nature of assay [5]: qHTS profiling of the MIPE4 collection as inhibitors of Plasmodium falciparum (HB3) proliferation (AID 743347; call rule not given here;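 also: plate controls were DMSO vehicle wells for no effect and artemisinin wells for full effect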). The settings on record: P. falciparum HB3 in erythrocytes, SYBR Green DNA, 72 h; at 28.5 µM (top of the series) unless noted. An outline of the steps:
as §1

Assay [6] in a line: qHTS assay to identify small molecule inhibitors of chordoma cells - UCH-2 (AID 1259356). Also: % is scaled to controls: 0 for no effect and ±100 for the full control effect.
The nature of assay [7]: qHTS Assay for Identifying Gametocytocidal Compounds (AID 743244). Also: potency is read from the fitted curve at half-maximal effect.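 As to max response: % is scaled to controls: 0 for no effect and ±100 for the full control effect; actives lower the fluorescent signal which means gametocytes are killed.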 The settings on record: P. falciparum 3D7 stage III-V gametocytes, alamarBlue, 72 h; max response: stronger effect = lower value. The gist of the method:
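Using 20,000 stage III–V 3D7 gametocytes per well, compounds were incubated 72 h under 37 °C/5% CO2. Viability was then assessed by 24 h alamarBlue reduction, measured fluorometrically at 525/598 nm.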

The nature of assay [8]: qHTS assay for cell viability of HEK293 cells (AID 743288). Also: % is scaled to controls: 0 for no effect and ±100 for the full control effect; nearly all actives have a fitted effect of over 50% in size. The note with it: ATP luminescence (CellTiter-Glo), 18 h, stronger effect = lower value. An outline of the steps:
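The Tox21 protocol used parental HEK293 cells treated for 18 h at 37 C with compounds delivered by pintool; ATP-coupled luminescence after 30 min at room temperature gave viability.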

Assay [9] in a line: qHTS assay for cell viability of the p53RE-bla HCT-116 cell line (AID 743292). Also: % is scaled to controls: 0 for no effect and ±100 for the full control effect; nearly all actives have a fitted effect of over 55% in size. The gist of the method:
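Readout: CellTiter-Glo luminescence after 30 min RT. Treatment: compounds in DMSO, 16 h, 37 C. Cells: CellSensor p53RE-bla HCT-116, 4,000/well, preincubated 5 h.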

Assay [10] is described as follows: qHTS profiling for inhibitors of Plasmodium falciparum (3D7) proliferation (AID 743322; call rule not given here;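 also: infected erythrocytes exposed to compound for 72 h before lysis; 100% = DMSO vehicle wells and 0% = 0.29 µM artemisinin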). The settings on record: P. falciparum 3D7 proliferation; at 28.7 µM (top of the series) unless noted. An outline of the steps:
as §1

The nature of assay [11]: qHTS profiling for inhibitors of Plasmodium falciparum (DD2) proliferation (AID 743323; call rule not given here). The note with it: lower = more inhibition; at 28.7 µM (top of the series) unless noted. An outline of the steps: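 SYBR Green fluorescence (ex 485, em 535 nm) of lysed cultures gives parasite DNA content; wells normalized to artemisinin (0.29 uM) and DMSO controls. Infected red cells: 0.3% parasitemia, 2.5% hematocrit, 72 h, 37 C.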

The nature of assay [12]: qHTS profiling for inhibitors of Plasmodium falciparum (HB3) proliferation (AID 743324).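 Also: 100% = DMSO vehicle wells and 0% = artemisinin-treated control wells.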 The settings on record: Plasmodium falciparum HB3 blood-stage proliferation; at 28.7 µM (top of the series) unless noted. An outline of the steps: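 P. falciparum HB3 grown in erythrocytes (0.3% parasitemia, 2.5% hematocrit final) with compound for 72 h at 37 C, 5% CO2. Parasite DNA detected by SYBR Green after saponin/triton lysis overnight; normalized to 0.29 uM artemisinin and DMSO.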

A short description of assay [13]: Identifying Small Molecule Inhibitors of Pancreatic Cancer Stem Cells (SN12C, Adherent) (AID 1259358).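 Also: cell survival measured after 48 h of compound exposure.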 The gist of the method: (§2)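 Pre-formed 14-day tumor spheroids or adherent cells dosed and incubated 48 h, 37C, 5% CO2. Viability assessed by CellTiter-Glo.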
A short description of assay [14]: Identifying Small Molecule Inhibitors of Pancreatic Cancer Stem Cells (Panc1, Spheroid) (AID 1259359).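 Also: potency is read from the fitted curve at half-maximal effect; compound exposure lasted 48 h before reading.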 An outline of the steps:
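Endpoint: ATP-based luminescence, 48 h drug exposure. Bortezomib at 9.2 uM final as full-kill control; DMSO vehicle as negative control; activity normalized between vehicle and cell-free wells.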

Assay [15] is described as follows: Identifying Small Molecule Inhibitors of Pancreatic Cancer Stem Cells (Panc1, Adherent) (AID 1259362). Also: potency is read from the fitted curve at half-maximal effect. The note with it: Potency: viability. The gist of the method: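 Luminescent ATP readout (CellTiter-Glo) quantifies surviving cells after a 48 h drug incubation. Normalization uses DMSO wells as no inhibition and media-only wells as full inhibition; bortezomib served as positive control.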

Assay [16] in a line: Identifying Small Molecule Inhibitors of Pancreatic Cancer Stem Cells (A278, Adherent) (AID 1259361). Also: nearly all actives have a fitted effect of over 35% in size. An outline of the steps: as §2
A short description of assay [17]: Identifying Small Molecule Inhibitors of Pancreatic Cancer Stem Cells (A2780, Spheroid) (AID 1259357).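 Also: compound exposure lasted 48 h before the ATP luminescence read; 100% = DMSO treated cells and 0% = wells without cells.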 The note with it: Potency: A2780 spheroid viability. The gist of the method: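 Cytotoxicity read by CellTiter-Glo luminescence after 48 h compound exposure at 37C; percent activity scaled between DMSO-treated cells and cell-free wells. Spheroid formats used cells pre-formed 14 days in stem cell media on hydrogel.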

Each structure is given as a SMILES string. Inconclusive results are not listed. Calls of active or inactive are those of the source. Unless noted, calls follow the shape of the dose curve; as a rule, active = well fitted curve in the direction sought with a large enough effect; inconclusive = small, poorly fitted or top-dose-only effect, or another doubt; inactive = no such curve, though single readings can be large; an effect the other way counts as inactive or inconclusive. *1 amine or outer side, *2 acyl side, *3 side chain or, on linkers, in order; H or OH if unused. Where a SMILES comes first, the peptide text is derived from it. Bridges are numbered along the chain shown (N, C = ends). Roman numbers before positions name the chains, in order. [ ]: non-standard residue; d: D form. ξ: configuration not given here. Actinocin(9to1) = Cc1c2oc3c(C)ccc(C(=O)[*:1])c3nc-2c(C(=O)[*:2])c(N)c1=O; ξNMeV = CNC(C(=O)O)C(C)C; ξV = CC(C)C(N)C(=O)O; Sar = CNCC(=O)O

Take `O=C(/C=C/c1c(C(=O)O)[nH]c2cc(Cl)cc(Cl)c12)Nc1ccccc1`: the Potency result in assay [1] was “inactive”.
The same measure, in the same setting: under `CC1=CCC2C(C)(CO)CCCC2(C)C1CC12OC1C(O)C(CO)=CC2O` (stereo not given) stands “inactive”; under `CC(C)(C)NCC(O)COc1cccc2c1CCCC2=O` (stereo not given), “inactive”.
In turn, `C=C1C(=CC=C2CCC[C@@]3(C)[C@@H]2CC[C@H]3[C@H](C)CCCC(C)C)C[C@@H](O)C[C@@H]1O` gave a parasite growth, % of DMSO control in [2] of 22.5%. The parasite growth remaining, % of DMSO control (lower = more inhibition) in [3] turned out to be 65.2%. Besides, the parasite growth, % of control (lower = inhibition) in assay [4] was found to be 29.8%. Further, the growth, % of control in assay [5] was 19.8%. Further, the Potency result in [6] is “inactive”.
Regarding `CC(C)=O`, the max response is -8.02% (inactive) in assay [7] and -4.51% (inactive) in [8]. In assay [9], the compound was classed as inactive. In assay [6], the Potency entry was “inactive”.
Turning to `NCCOCCOCCNC(=O)Cc1ccc(Nc2nc(NCc3ccc(F)cc3)nc(NCC3CCCCC3)n2)cc1`, the Potency entry in assay [1] is “inactive”.
Take `CN(NC(=O)CC(=O)NN(C)C(=S)c1ccccc1)C(=S)c1ccccc1`: in [10], the remaining parasite growth % (stronger effect = lower value) came to 2.19% [at 57.5 µM]. Besides, the activity, percent of control in assay [11] was 4.04% [at 57.5 µM]. Also, the remaining proliferation (% of control), lower = more inhibition in assay [12] was 5.46%. In addition, the Potency entry in [13] and in assay [15] was “inactive” in each case. Further, the Potency in [14] is 3.3 nM (active).
For `Cc1c2oc3c(C)ccc(C(=O)N[C@@H]4C(=O)NC(C(C)C)C(=O)N5CCC[C@H]5C(=O)N(C)CC(=O)N(C)C(C(C)C)C(=O)O[C@@H]4C)c3nc-2c(C(=O)N[C@@H]2C(=O)NC(C(C)C)C(=O)N3CCC[C@H]3C(=O)N(C)CC(=O)N(C)C(C(C)C)C(=O)O[C@@H]2C)c(N)c1=O` (stereo not given in full) (I: T[ξV]P[Sar][ξNMeV] / II: T[ξV]P[Sar][ξNMeV]; ester I:1-I:C, II:1-II:C; linker I:N-II:N via Actinocin(9to1)), the Potency is 13.2 nM (active) in assay [7], 4.7 nM (active) in [14] and 13.2 nM (active) in assay [15]. In addition, the remaining parasite growth % (stronger effect = lower value) in [10] is -2.78%. For the same compound, the activity, percent of control in assay [11] is -1.83%. Moreover, the remaining proliferation (% of control), lower = more inhibition in assay [12] was -2.59%.
With `C[C@@H]1C[C@H](O[C@@H]2O[C@H](CO[C@@H]3OC[C@](O)(CO)[C@H]3O)[C@@H](O)[C@H](O)[C@H]2O)CC(C)(C)[C@H]1/C=C/[C@@H](C)O`, the Potency entry in assay [1] was “inactive”.
For the compound `CC(NC(=O)Cc1cc(F)cc(F)c1)C(=O)NC(C(=O)OC(C)(C)C)c1ccccc1` (stereo not given), the max response in assay [7] was 8.47% (inactive). Also, in [10], the remaining parasite growth % (stronger effect = lower value) is 103%. Moreover, the activity, percent of control in assay [11] is 97.7%. In addition, the remaining proliferation (% of control), lower = more inhibition in assay [12] is 104%. Besides, the Potency entry in [13] and in assay [15] was “inactive” in each case. In addition, in [16], the IC50 (viability decrease) result is “inactive”.
Regarding `COC(=O)C1=C(C)NC(C)=C(C(=O)OCCCN2CCC(c3ccccc3)(c3ccccc3)CC2)[C@H]1c1cccc([N+](=O)[O-])c1`, the Potency in assay [7] is 14800 nM (active). Moreover, in [10], the remaining parasite growth % (stronger effect = lower value) is -1.45%. The activity, percent of control in assay [11] was -0.102%. Moreover, in [12], the remaining proliferation (% of control), lower = more inhibition was -0.517%. The Potency entry in assay [17] is “inactive”. The IC50 (viability decrease) in [16] is 26400 nM (active).
As to `OCCc1ccc(O[C@@H]2O[C@H](CO)[C@@H](O)[C@H](O)[C@H]2O)c(O)c1`, in assay [1], the Potency result was “inactive”.

These data come from PubChem BioAssay (NCATS).
